Compound activity from PubChem.
Shown are actives, neighbours in structure and some others; about 5.7% of the full set was active somewhere.
NPSR antagonist – antagonists of human neuropeptide S receptor cAMP signaling; Q6W5P4; CHO-NPSR cells, cAMP TR-FRET, antagonist mode; Potency, µM (titrated, usually from 38.3 µM), without a hit: at the highest dose activity change, negative = inhibition, actives largely listed as inhibitors; 220,000 tested, 1% active; further: nearly all actives have a fitted effect of over 50% in size
RORg inh – ROR gamma (mouse) transcription inhibition; P51450; Drosophila S2 Gal4-RORgamma UAS-luciferase reporter, 20 h; Potency, µM (top dose mostly 53.6 µM), for the others: top-dose activity change, negative = inhibition, actives largely listed as inhibitors; 310,000 tested, 5.4% active; AID 2551; further: nearly all actives have a fitted effect of over 60% in size
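Drosophila S2 cells stably expressing Gal4-DBD/mouse RORγ fusion under metallothionein promoter plus UAS-luciferase; compound 1 h, then 700 uM CuSO4 induction for 20 h at ambient temperature; inhibition read as reduced luminescence.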
B2AR arrestin – recruits beta-arrestin to the human beta2-adrenergic receptor | beta-arrestin recruitment to beta2AR, cell-based reporter | Potency, µM (top dose mostly 46.1 µM), for the others: at the highest dose activation, actives largely listed as activators | 330,000 tested, 0.02% active;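 further: 0% = DMSO controls and full agonism = EC100 isoproterenol or metaproterenol; nearly all actives have a fitted effect of over 65% in size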
Target sequence (P07550 whole entry, looked up): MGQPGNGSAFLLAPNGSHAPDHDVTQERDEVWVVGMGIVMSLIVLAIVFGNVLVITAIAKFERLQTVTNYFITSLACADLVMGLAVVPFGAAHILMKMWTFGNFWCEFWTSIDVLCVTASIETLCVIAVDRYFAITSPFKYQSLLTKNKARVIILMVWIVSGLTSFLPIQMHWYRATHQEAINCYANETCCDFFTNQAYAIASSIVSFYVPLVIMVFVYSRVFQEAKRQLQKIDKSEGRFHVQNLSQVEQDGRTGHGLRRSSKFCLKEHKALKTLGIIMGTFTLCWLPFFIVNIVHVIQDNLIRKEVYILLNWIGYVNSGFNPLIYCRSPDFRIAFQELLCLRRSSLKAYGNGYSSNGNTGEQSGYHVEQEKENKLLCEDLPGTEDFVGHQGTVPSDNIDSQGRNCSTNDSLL
Gal4-VP16 FLuc – inhibits Gal4-VP16 luciferase reporter, ROR gamma counter-screen. Drosophila S2 Gal4-VP16 UAS-luciferase, luminescence, 20 h. Potency, µM (series often up to 53.6 µM), for inactives: at the highest dose activity, negative = inhibition, actives largely listed as inhibitors. 310,000 tested, 3.5% active;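 further: Gal4-VP16 expression switched on by copper sulfate through the metallothionein promoter; nearly all actives have a fitted effect of over 50% in size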
* marks the source's active call; other numbers are inactive results; ? = inconclusive; . = not tested or not shown; [ ] = another dose, or the depositor's remark. The call rests on the fitted dose curve; in most records, active means well fitted curve in the direction sought with a large enough effect; inconclusive means small, poorly fitted or top-dose-only effect, or another doubt; inactive means no such curve, though single readings can be large; an effect the other way counts as inactive or inconclusive. Unless noted, on the % scale 0 is the no-effect control and ±100 the full control effect; potency means the concentration at half of the fitted maximal effect.

SMILES	NPSR antagonist	RORg inh	B2AR arrestin	Gal4-VP16 FLuc
CCCC(=O)O[C@]1(C(=O)CCl)[C@H](C)C[C@@H]2[C@H]3CCC4=CC(=O)C=C[C@]4(C)[C@@]3(F)C(=O)C[C@@]21C	.	10µM*	.	4.0%
Brc1ccc2nc(-c3c[nH]c4ccccc34)cn2c1	-5.0%	0.199µM*	0.0%	?
CCOC(=O)c1csc(NC(=O)c2ccccc2)n1	-1.9%[46.1 µM]	?	0.2%	-3.4%
Cc1cccc(CNc2ncnc3ccc(-c4cccc(Cl)c4)cc23)c1	.	.	-0.8%	.
CC1=NN(C(N)=S)C(=O)C1N=Nc1ccc(Cl)cc1 (stereo unspecified)	.	0.398µM*	?	1.12µM*
S=c1[nH]nc(-c2ccc(Cl)cc2)n1-c1ccc(Cl)cc1	.	7.08µM*	-0.5%	7.08µM*
COC(=O)Cn1c(CN2CCN(c3ccc(F)cc3)CC2)nc2c1c(=O)n(C)c(=O)n2C	10.1%[46.1 µM]	-30.1%	0.3%	2.82µM*
CC(=O)Nc1cccc(NC(=O)COc2ccccc2C)c1	.	35.7%	-1.0%	4.3%
Cc1c(-c2n[nH]c(=S)n2-c2ccc(Br)cc2)nnn1-c1ccc(Cl)cc1	-45.9%	-9.5%	-0.1%	6.5%[10 µM]
CC1=NN(C(=S)Nc2ccccc2)C(c2ccccc2)C1 (stereo unspecified)	-6.4%	12.6µM*	-0.2%	?
O=C(Cn1nc2ccccc2n1)N/N=C/c1ccc(F)cc1	-7.5%	23.6%	-0.8%	0.8%
C/C=C1\COC(C(=O)NCc2ccccn2)(C(F)(F)F)C=C1C=C(C)C (stereo unspecified)	.	?	.	-18.8%
O=C(Nc1ccc(F)c(Cl)c1)C1CC(=O)n2c(nc3ccccc32)N1 (stereo unspecified)	-2.3%	3.55µM*	0.1%	?
Fc1cc(F)cc(NC(=S)NN2CCOCC2)c1	3.5%	10µM*	0.0%	7.4%[10 µM]
Cc1cc(Nc2ncc(Cl)cc2Cl)n[nH]1	8.5%[46.1 µM]	11.2µM*	-0.1%	-12.6%
COc1cc2c(c(OC)c1OC)-c1ccc(OC)c(=O)cc1[C@@H](NC=O)CC2	.	-30.7%	.	-2.7%
C/C(=N\NC(=S)Nc1ccccc1C)c1cc2ccccc2o1	-14.5%	1.26µM*	0.2%	7.08µM*
C=CCOc1ccc(-c2n[nH]c(=S)o2)cc1	23.8%	11.2µM*	0.2%	-21.9%
COC(=O)N/N=C1\CCCc2ccccc21	13.4%	20.5%	-1.1%	1.5%
Cc1ccc(S(=O)(=O)N2CCCCC2)cc1NC(=O)c1ccc(Cl)nc1	.	.	0.0%	.
CCCCn1c(N)c(N(CCOC)C(=O)CSc2nnc(-c3ccc(F)cc3)n2N)c(=O)[nH]c1=O	.	.	3.8%	.
Cc1cc(Cl)ccc1OCC(=O)Nc1ccccc1N1CCOCC1	-25.8%[46.1 µM]	?	0.4%	-9.5%
Cc1cccc(NC(=O)C(=O)NCC2CCCN2S(=O)(=O)c2ccccc2)c1 (stereo unspecified)	.	.	-0.1%	.
C=CCNC(=S)NNc1nc2c(c(=O)[nH]1)C1(CCCCC1)Cc1ccccc1-2	-9.4%	1µM*	-0.1%	1.78µM*
CC1CC(C)(C)NC(=S)N1CCC(=O)N1CCc2ccccc21 (stereo unspecified)	-31.1%	6.31µM*	-0.8%	?
SMILES	NPSR antagonist	RORg inh	B2AR arrestin	Gal4-VP16 FLuc
CN(C)c1ccc(-c2ccc3ncnc(-n4ccnc4)c3c2)cc1	.	7.08µM*	.	12.6µM*
N#C/C(=C\c1ccc(N2CCOCC2)o1)c1nc2ccccc2[nH]1	-27.7%[46.1 µM]	15.8µM*	0.0%	0.0%
c1ccc(Cc2nc3ccccc3n2Cc2ccccc2)cc1	-17.4%[46.1 µM]	?	-0.1%	17.8µM*
CCN(CCCn1c(=S)[nH]c2ccc(N3CCOCC3)cc2c1=O)c1ccccc1	-33.2%	3.98µM*	-0.1%	?
COC(=O)NC(c1cccc(F)c1)[C@]1(C(C)=O)CCCC1=O (stereo partly specified)	.	9.7%[10 µM]	.	-5.4%[10 µM]
Cc1ccc(-c2nc(SCC(=O)N(C)c3c(N)n(Cc4ccccc4)c(=O)[nH]c3=O)n[nH]2)cc1	.	14.7%	-0.4%	-7.5%
O=C(/C=C\c1ccccc1)Oc1cccc2cccnc12	-37.1%	1.41µM*	?	3.16µM*
COc1cccc(/C=N/NC(=S)NC2CC3CCC2C3)c1OC (stereo unspecified)	?	1.58µM*	0.1%	2.82µM*
O=C(COC(=O)/C=C/c1ccc(OC(F)F)cc1)NC1CCCCCC1	.	.	-0.4%	.
CC(=O)OCC(=O)[C@@]1(O)CCC2C3CCC4=CC(=O)C=CC4(C)C3C(O)C[C@]21C (stereo partly specified)	.	1.2%	.	-0.2%
CCN(CCO)C1CC(=O)N(c2ccccc2C)C1=O (stereo unspecified)	-13.9%[46.1 µM]	3.98µM*	-0.1%	3.55µM*
COc1ccc2nc(/N=C\N(C)C)sc2c1	-3.0%[46.1 µM]	-3.7%	-0.6%	-5.7%
CCOc1ccccc1CN1CCNC(=O)C1CC(=O)N(C)C1CCOCC1 (stereo unspecified)	.	-0.7%	0.5%	-24.5%
COc1ccccc1NC(=O)CSc1nnc(-c2ccc(C)cc2)o1	-1.4%[46.1 µM]	2.8%	0.1%	19.4%
COc1ccc(C2C=C3CNS(=O)(=O)C3CC2OC(=O)c2cccc(C)c2)cc1 (stereo unspecified)	.	12.1%	.	-11.3%
COc1ccccc1N1CCN(C(=S)Nc2ccc3nc(N4CCOCC4)cc(C)c3c2)CC1	0.5%	4.47µM*	0.2%	?
CCN(C(=S)Nc1cccc(C)c1)c1ccccc1	2.8%	15.8µM*	-0.3%	?
CCCCC/C=C\C[C@@H]1O[C@H]1C(O)/C=C\C/C=C\CCCC(=O)O (stereo partly specified)	.	-16.2%	.	2.2%
CCOc1ccc(OCCSc2nc3ccccc3[nH]2)cc1	2.4%	0.7%	7.6%	1.0%
CCOc1ccc(NC(=O)CSc2nnc(Cn3cnc4ccccc43)n2C)cc1	-16.3%[46.1 µM]	27.4%	0.0%	-18.1%
O=[N+]([O-])c1ccc(CSc2ncnc3c2ncn3[C@@H]2O[C@H](CO)[C@H](O)[C@H]2O)cc1	-21.4%[46.1 µM]	.	.	.
CCOC(=O)c1nnn(-c2ccc([N+](=O)[O-])cc2[N+](=O)[O-])c1C	12.1%	7.08µM*	-0.3%	?
COc1ccc(OC)c(N/C(C)=C/C(=O)c2ccccc2)c1	6.3%	26.5%	-2.0%	-15.0%
CCOC(=O)c1sc(NC(=O)Nc2ccccc2F)nc1C	-18.5%	7.94µM*	-1.2%	8.91µM*
COC(=O)c1ccc(NC(=O)CCS(=O)(=O)c2ccc3c(c2)NC(=O)C(C)S3)cc1 (stereo unspecified)	.	-38.8%	-0.4%	7.08µM*
Cc1ccc(NC(=O)CN2C(=S)NC(C)(C)CC2C)cc1Cl (stereo unspecified)	11.8%	14.1µM*	-0.2%	?
CCc1ccc(Oc2coc3cc(OCC(=O)Nc4cc(C)ccc4C)ccc3c2=O)cc1	?	25.1µM*	-0.1%	7.94µM*
O=C(Nc1nnc(C2=COCCO2)o1)c1ccc(Cc2ccccc2)cc1	16.9%	0.631µM*	0.0%	3.16µM*
